From PubChem
NPYLR7 ag: mosquito NPYLR7 agonism | HEK293T NPYLR7/Galpha15, GCaMP6s calcium fluorescence | activation, % at 10 µM | actives 0.15% (n = 270,000) | AID 1259423; in the data active = activation above about 40%
mcGAS inh: blocks mouse cGAS activity; Q8C6L5; recombinant cGAS, Kinase-Glo ATP depletion luminescence; inhibition, % at 12.5 µM; actives 0.15% (n = 160,000)
hcGAS lum: blocks human cGAS activity | Q8N884 | AID 1259398 | actives 0.081% (n = 290,000) | recombinant h-cGAS, ATP depletion, Kinase-Glo luminescence | inhibition, % at 12.5 µM
A number is an active result; i = inactive; nt = no result given. In the library only some 0.3% were active in any assay of this set; here they are far more common. Cut-off read from the data, not from the text of the source, unless noted: active = inhibition above about 40%; inactive = the rest.

SMILES	NPYLR7 ag	mcGAS inh	hcGAS lum
CCOC(=O)[C@@]12C(=O)C(=O)N[C@]1(c1ccccc1)C1C=CCCC12 (stereo not given in full)	i	nt	i
O=[N+]([O-])c1cc(Cl)ccc1Cl	i	i	i
CC(C)c1nc(C2=CCN(CC(=O)N3CCN(C)CC3)CC2)no1	nt	i	i
Cn1nc(-c2ccccc2)c2c1N(CC(=O)N1CCOCC1)C(=O)CSC2c1ccc(F)cc1F (stereo not given)	nt	i	i
Cc1cccc(N2C(=O)NC(=O)/C(=C/c3cn(C)c4ccccc34)C2=O)c1	53	i	i
N#CC1C(=N)Oc2c(c(=O)oc3ccccc23)C1c1ccc([N+](=O)[O-])o1 (stereo not given)	i	59	i
O=C(O)c1ccccc1-c1c2cc(Br)c(=O)cc-2oc2[c]([Hg])c(O)c(Br)cc12	60	nt	i
O=C(Cc1c[nH]c2ccccc12)N1CCN(Cc2cccc(-c3noc(-c4cccc(Cl)c4)n3)c2)CC1	i	i	i
N#Cc1ccccc1-c1ccc(COc2coc(CN3CCN(C(=O)COc4ccccc4)CC3)cc2=O)cc1	i	i	i
S=P(Cc1ccccc1)(Cc1ccccc1)N1CCCCC1	i	nt	i
N#CCCN1CN(c2ccc(Cl)cc2)CN=C1N[N+](=O)[O-]	i	i	i
Cc1cccc(C(=O)Nc2ccc3[nH]cc(CCN4CCOCC4)c3c2)c1	i	i	i
O=C1OC2(c3cc(Br)c(O)cc3Oc3c2cc(Br)c(O)[c]3[Hg])c2ccccc21 (stereo not given)	98	i	i
CC1=NCCc2c1[nH]c1cc(O)ccc21	65	i	i
O=[N+]([O-])c1ccc(O)c([N+](=O)[O-])c1	i	nt	72
CC(C)(C)c1nn(-c2cccc(Cl)c2)c2c1C(c1cccc(F)c1)SCC(=O)N2CC(=O)O (stereo not given)	i	i	i
O=[N+]([O-])c1cc(C(F)(F)F)cc2c1no[n+]2[O-]	i	nt	i
N#CC(C#N)=Cc1ccc(-c2ccccc2)cc1	i	49	i
CCC(NC)c1nc2ccccc2c(=O)n1-c1ccc(F)cc1 (stereo not given)	i	nt	i
CN1C(=O)NC(=O)/C(=C/c2cccc(OCC(=O)O)c2)C1=O	i	i	i
CN(C)C(C)(C)Cc1c2c(cc3c1CCC3)CCC2	i	nt	i
Nc1c2c(nc3sc4c(c13)CCCC4)CCCCC2	42	i	i
O=[N+]([O-])c1ccc(Cl)c2nonc12	139	i	i
O=c1c2c3c(sc2nc(SCCS(=O)(=O)F)n1-c1ccccc1)CCCC3	i	i	i
COc1ccc2c3c([nH]c2c1)C(C)=NCC3	i	i	i
SMILES	NPYLR7 ag	mcGAS inh	hcGAS lum
COC(=O)[C@]12CCC(C)(C)C[C@H]1[C@H]1C(=O)C=C3[C@@]4(C)C=C(C#N)C(=O)C(C)(C)[C@@H]4CC[C@@]3(C)[C@]1(C)CC2	i	52	i
Cc1ccc(/C=C2\C(=O)NC(=O)N(c3ccc(Cl)cc3)C2=O)o1	i	i	i
CCc1ccc(-n2c(-c3ccc(OC)cc3OC)nc3ccccc3c2=O)cc1	i	i	i
Cc1oc(-c2ccsc2)nc1CC(=O)N1CCN(C)CC1C (stereo not given)	i	i	i
CC(=O)c1cccc(NC(=O)N2CCN(CCOC(c3ccccc3)c3cccc(C(F)(F)F)c3)CC2)c1 (stereo not given)	i	i	i
O=C1NC(=O)N(c2ccc(Cl)cc2)C(=O)/C1=C/c1ccc([N+](=O)[O-])o1	i	47	i
N#CC1C(=N)Oc2c(c(=O)oc3ccccc23)C1c1cccc(F)c1 (stereo not given)	i	i	i
CCN(CC)S(=O)(=O)c1ccc(Cn2nc(C(=O)Nc3ccc(N4CCCCC4)cc3)c3ccccc32)cc1	i	i	i
